Values joined by “and” are separate entries in the source; they are usually repeats but may differ in a detail not shown here. Equal entries are not always repeated. Inconclusive results are not listed. Active and inactive are the calls of the source. Rule for the calls, unless noted: active = hit-call score of the fitted dose curve at least 0.9, where 1 is the maximum; inconclusive = response in the unintended direction; inactive = score below 0.9.
Key:
[1] = target: mouse Peroxisome Proliferator-activated Receptor gamma (PPARg), Pparg (gene 19016) (UniProt P37238); assay: ATG_mPPARg_XSP2: Attagene TRANS-FACTORIAL Multi-Species (XSP2) HepG2 Assay for mouse Peroxisome Proliferator-activated Receptor gamma (PPARg) (AID 2283830);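 note: hits are gains in reporter mRNA above DMSO so AC50 marks activation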
Chain of mouse Peroxisome Proliferator-activated Receptor gamma (PPARg), Pparg (gene 19016) (P37238 whole entry, looked up, the tested form may be a part): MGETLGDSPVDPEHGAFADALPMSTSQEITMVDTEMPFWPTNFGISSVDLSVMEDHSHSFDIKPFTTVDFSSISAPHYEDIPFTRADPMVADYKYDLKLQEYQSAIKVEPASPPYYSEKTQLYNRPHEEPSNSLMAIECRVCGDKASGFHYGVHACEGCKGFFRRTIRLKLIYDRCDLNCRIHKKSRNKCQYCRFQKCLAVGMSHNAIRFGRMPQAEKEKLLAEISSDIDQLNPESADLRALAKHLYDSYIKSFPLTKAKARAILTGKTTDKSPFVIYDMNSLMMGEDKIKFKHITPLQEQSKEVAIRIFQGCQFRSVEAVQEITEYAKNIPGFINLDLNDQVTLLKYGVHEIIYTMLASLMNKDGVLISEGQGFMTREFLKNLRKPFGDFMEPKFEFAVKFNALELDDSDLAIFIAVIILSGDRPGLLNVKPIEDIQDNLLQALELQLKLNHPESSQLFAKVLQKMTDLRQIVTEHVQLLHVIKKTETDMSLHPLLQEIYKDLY
In short: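 Multiplexed TRANS reporter readout: after 24 h chemical exposure of transfected HepG2 cells (with 3 nM 6-alpha-fluorotestosterone, 1.5 nM norgestrel present), RNA reverse-transcribed, amplified, 6-FAM-labelled and resolved by capillary electrophoresis; mouse PPARg-Gal4 induction scored against DMSO.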

[2] = target: Nuclear receptor subfamily 1 group I member 2 (Mus musculus) (UniProt O54915); assay: ATG_mPXR_XSP2: Attagene TRANS-FACTORIAL Multi-Species (XSP1) HepG2 Assay for mouse Pregnane X Receptor (PXR) (AID 2283831)
Chain of Nuclear receptor subfamily 1 group I member 2 (Mus musculus) (O54915 whole entry, looked up): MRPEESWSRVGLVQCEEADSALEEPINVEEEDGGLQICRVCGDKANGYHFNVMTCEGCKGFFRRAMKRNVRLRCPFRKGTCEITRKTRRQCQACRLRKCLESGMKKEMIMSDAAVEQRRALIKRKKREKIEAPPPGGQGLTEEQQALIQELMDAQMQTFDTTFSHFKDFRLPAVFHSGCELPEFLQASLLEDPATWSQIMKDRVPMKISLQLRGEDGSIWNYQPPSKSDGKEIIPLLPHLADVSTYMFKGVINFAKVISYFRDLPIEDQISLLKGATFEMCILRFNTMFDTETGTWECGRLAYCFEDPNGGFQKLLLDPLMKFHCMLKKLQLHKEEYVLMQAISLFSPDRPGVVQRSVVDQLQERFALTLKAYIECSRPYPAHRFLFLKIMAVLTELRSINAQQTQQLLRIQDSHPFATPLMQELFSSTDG
In short: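 Fluorescence signals from capillary electrophoresis of RT-PCR-amplified reporter mRNA give the readout, gain-of-signal versus DMSO. Transfected HepG2 cells, 24 h dosing, medium contained 3 nM 6-alpha-fluorotestosterone and 1.5 nM norgestrel.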

[3] = target: zebrafish Thyroid Hormone Receptor alpha (TRa), thraa (gene 30670) (UniProt Q98867); assay: ATG_zfTRa_XSP2: Attagene TRANS-FACTORIAL Multi-Species (XSP1) HepG2 Assay for zebrafish Thyroid Hormone Receptor alpha (TRa) (AID 2283832);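 note: actives raise zebrafish TRa-Gal4 reporter transcript above DMSO baseline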
Chain of zebrafish Thyroid Hormone Receptor alpha (TRa), thraa (gene 30670) (Q98867 whole entry, looked up, the tested form may be a part): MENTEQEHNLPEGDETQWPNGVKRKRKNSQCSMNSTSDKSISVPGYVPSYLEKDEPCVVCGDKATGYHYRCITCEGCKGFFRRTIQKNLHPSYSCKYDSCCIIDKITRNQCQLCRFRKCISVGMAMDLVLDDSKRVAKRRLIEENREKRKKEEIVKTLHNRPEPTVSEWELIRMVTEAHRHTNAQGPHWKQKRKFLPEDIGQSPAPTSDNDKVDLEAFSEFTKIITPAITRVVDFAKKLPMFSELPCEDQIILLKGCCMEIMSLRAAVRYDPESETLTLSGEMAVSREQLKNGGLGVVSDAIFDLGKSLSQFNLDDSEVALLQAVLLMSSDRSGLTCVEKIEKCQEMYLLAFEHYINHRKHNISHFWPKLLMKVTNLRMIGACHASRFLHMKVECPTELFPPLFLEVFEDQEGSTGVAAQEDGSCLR
Protocol: (§1) ATG_XSP2_multi-species_TRANS is a cell-based, multiplexed assay created by modifying the existing Attagene TRANS-FACTORIAL system to include a panel of nuclear receptors from some or all the following species: human (Homo sapiens), mouse (Mus musculus), frog (Xenopus laevis), zebrafish (Danio rerio), chicken (Gallus gallus), and turtle (Chrysemys picta). The ECOTOX-FACTORIAL format uses HepG2, a human liver cell line, with measurements taken at 24 hours after chemical dosing in a 24-well plate. Xsp2 included 3 nM 6-alpha-fluorotestosterone and 1.5 nM norgestrel to stimulate the androgen receptor.ATG_zfTRa_XSP2 is one of 29 assay components measured or calculated from the ATG_XSP2_multi-species_TRANS assay. It is designed to make measurements of mRNA induction, a form of inducible reporter, as detected with fluorescence intensity signals by Reverse transcription polymerase chain reaction (RT-PCR) and Capillary electrophoresis technology.The assay endpoint ATG_zfTRa_XSP2 was analyzed in the positive analysis fitting direction relative to DMSO as the negative control and baseline of activity. […] Furthermore, this assay endpoint can be referred to as a primary readout, because this assay has produced multiple assay endpoints where this one serves a reporter gene function. […]
Human liver HepG2 cells are transiently transfected with multiple reporter transcription units (MRTUs) in 6-well plates using FuGene 6 reagent (Roche; 3 ml FuGene/1 mg DNA). […] A major difference between the CIS and TRANS system is that in CIS activities of endogenous TFs are measured, whereas the TRANS assay evaluates changes in activities of exogenous, chimeric NR-Gal4 proteins. […] The fragments were purified using Qiaquick PCR columns (Qiagen), analyzed on an ABI 3130xL genetic analyzer (Applied Biosystems) with peak positions identified by using a set of X-rhodamine (ROX)-labeled MapMarker1000 molecular weight standards (BioVentures). […]

[4] = system: zebrafish Peroxisome Proliferator-activated Receptor gamma (PPARg), gene 557037; assay: ATG_zfPPARg_XSP2: Attagene TRANS-FACTORIAL Multi-Species (XSP2) HepG2 Assay for zebrafish Peroxisome Proliferator-activated Receptor gamma (PPARg) (AID 2283833);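 note: reporter mRNA from a zebrafish PPARg GAL4 chimera measured by RT-PCR and capillary electrophoresis; actives increase reporter signal over DMSO so AC50 reflects activation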
In short: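 HepG2, transient MRTU transfection, 24 h compound; zfPPARg-GAL4 reporter mRNA by RT-PCR + capillary electrophoresis; gain-of-signal vs DMSO.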

[5] = ATG_M_61_XSP2: Attagene TRANS-FACTORIAL Multi-Species (XSP2) HepG2 Assay for M61 Transcription Factor (Internal Marker) (AID 2283835; active = hit-call score of the fitted dose curve at least 0.9, where 1 is the maximum; inactive = score below 0.9;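 note: reporter mRNA of an internal background marker read by RT-PCR and capillary electrophoresis; active means a rise in signal above the DMSO baseline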)
In short: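 Signal was mRNA induction detected as fluorescence after RT-PCR and capillary electrophoresis, analysed in the gain direction with DMSO as baseline. HepG2 cells transiently carrying reporter constructs received chemicals for 24 h.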

[6] = target: zebrafish Thyroid Hormone Receptor beta (TRb), thrb (gene 30607) (UniProt Q9PVE4); assay: ATG_zfTRb_XSP2: Attagene TRANS-FACTORIAL Multi-Species (XSP1) HepG2 Assay for zebrafish Thyroid Hormone Receptor beta (TRb) (AID 2283836);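 for AC50: potency for induction of reporter signal above DMSO so agonist direction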
Chain of zebrafish Thyroid Hormone Receptor beta (TRb), thrb (gene 30607) (Q9PVE4 whole entry, looked up): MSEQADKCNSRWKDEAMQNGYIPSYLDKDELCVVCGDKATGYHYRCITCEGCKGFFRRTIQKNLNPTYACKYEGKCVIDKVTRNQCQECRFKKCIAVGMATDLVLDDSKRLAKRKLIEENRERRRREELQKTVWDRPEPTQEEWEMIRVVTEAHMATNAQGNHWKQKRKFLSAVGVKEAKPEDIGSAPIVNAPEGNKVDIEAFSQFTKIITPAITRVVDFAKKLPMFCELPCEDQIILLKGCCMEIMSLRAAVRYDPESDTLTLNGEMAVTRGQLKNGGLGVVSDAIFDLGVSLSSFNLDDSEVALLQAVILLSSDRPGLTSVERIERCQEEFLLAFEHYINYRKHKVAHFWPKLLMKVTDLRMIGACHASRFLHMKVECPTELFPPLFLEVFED
In short: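 Multiplexed trans-activation in HepG2 cells, 24 h treatment, with reporter mRNA read by RT-PCR and capillary electrophoresis. Gain-of-signal against DMSO.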

[7] = ATG_XTT_Cytotoxicity_XSP2: Cytotoxicity Assessment in the Attagene TRANS-FACTORIAL Multi-Species (XSP2) HepG2 Assay (AID 2283837)
In short: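 XTT-based cell number read-out in human HepG2 liver cells carrying transfected reporter units, measured 24 h after chemical dosing. Activity is signal loss versus DMSO baseline.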

[8] = system: turtle Thyroid Hormone Receptor, alpha (TRa), gene 101949057; assay: ATG_trTRa_XSP2: Attagene TRANS-FACTORIAL Multi-Species (XSP1) HepG2 Assay for turtle Thyroid Hormone Receptor, alpha (TRa) (AID 2283834);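 note: hits raise reporter mRNA over the DMSO baseline so AC50 marks activators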
In short: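 Multiplexed TRANS reporter assay; HepG2 carrying NR-Gal4 constructs treated 24 h. mRNA of the GAL4-UAS reporter quantified via labelled RT-PCR fragments on a genetic analyzer, vs DMSO negative control.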

[9] = target: frog Thyroid hormone Receptor alpha (TRa), thra-a (gene 397942) (UniProt P15204); assay: ATG_frTRa_XSP2: Attagene TRANS-FACTORIAL Multi-Species (XSP2) HepG2 Assay for frog Thyroid hormone Receptor alpha (TRa) (AID 2283839)
Chain of frog Thyroid hormone Receptor alpha (TRa), thra-a (gene 397942) (P15204 whole entry, looked up): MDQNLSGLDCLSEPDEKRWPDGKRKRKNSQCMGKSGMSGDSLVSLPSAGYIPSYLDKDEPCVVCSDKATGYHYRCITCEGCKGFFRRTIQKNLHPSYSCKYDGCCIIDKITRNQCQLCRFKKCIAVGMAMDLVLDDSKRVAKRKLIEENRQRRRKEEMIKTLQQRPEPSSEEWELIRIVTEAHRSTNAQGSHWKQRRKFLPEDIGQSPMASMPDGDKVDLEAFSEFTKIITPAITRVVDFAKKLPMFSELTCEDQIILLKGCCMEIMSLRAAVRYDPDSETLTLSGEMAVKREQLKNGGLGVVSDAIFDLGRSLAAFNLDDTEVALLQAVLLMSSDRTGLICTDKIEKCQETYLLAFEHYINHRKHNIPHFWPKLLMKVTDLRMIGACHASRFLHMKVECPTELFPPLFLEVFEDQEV
Protocol: as §1, with “receptor.ATG_frTRa_XSP2” for “receptor.ATG_zfTRa_XSP2”, “ATG_frTRa_XSP2” for “ATG_zfTRa_XSP2”

[10] = target: human Thyroid hormone Receptor alpha (TRa), THRA (gene 7067) (UniProt P10827); assay: ATG_hTRa_XSP2: Attagene TRANS-FACTORIAL Multi-Species (XSP2) HepG2 Assay for human Thyroid hormone Receptor alpha (TRa) (AID 2283838)
Chain of human Thyroid hormone Receptor alpha (TRa), THRA (gene 7067) (P10827 whole entry, looked up, the tested form may be a part): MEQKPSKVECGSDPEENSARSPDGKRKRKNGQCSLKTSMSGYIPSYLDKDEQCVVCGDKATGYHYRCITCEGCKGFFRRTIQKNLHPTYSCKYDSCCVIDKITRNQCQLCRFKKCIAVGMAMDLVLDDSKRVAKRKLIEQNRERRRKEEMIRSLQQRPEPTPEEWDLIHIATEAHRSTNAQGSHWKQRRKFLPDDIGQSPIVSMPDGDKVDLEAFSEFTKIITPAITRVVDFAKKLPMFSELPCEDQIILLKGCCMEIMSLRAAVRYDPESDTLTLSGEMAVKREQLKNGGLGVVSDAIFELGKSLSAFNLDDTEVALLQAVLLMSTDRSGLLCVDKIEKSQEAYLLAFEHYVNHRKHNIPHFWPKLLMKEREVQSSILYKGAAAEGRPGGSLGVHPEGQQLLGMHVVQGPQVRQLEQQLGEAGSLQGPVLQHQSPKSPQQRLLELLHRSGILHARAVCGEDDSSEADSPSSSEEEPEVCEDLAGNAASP
In short: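 Gain-of-signal in reporter mRNA, relative to DMSO, after 24 h dosing of transfected HepG2; quantitation by RT-PCR fragment analysis on capillary electrophoresis.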

Measured: AC50

CCN(CC)CCOc1ccc(C(=C(Cl)c2ccccc2)c2ccccc2)cc1
active: [2] 2.9 µM and 6.64 µM | [7] 34 µM
inactive: [1] | [3] | [4] | [5] | [6]

CC(=O)[C@@]1(O)CC[C@H]2[C@@H]3CCC4=CC(=O)CC[C@]4(C)[C@H]3CC[C@@]21C
inactive: [1] | [3] | [8] | [6] | [9]

Cc1c(C)c2c(c(C)c1O)CCC(C)(COc1ccc(CC3SC(=O)NC3=O)cc1)O2 (stereo unspecified)
active: [1] 0.54 µM | [6] 2.66 µM
inactive: [2] | [4] | [8] | [5] | [10] | [9]

CC(=O)O[C@]1(C(C)=O)CC[C@H]2[C@@H]3C=C(Cl)C4=CC(=O)[C@@H]5C[C@@H]5[C@]4(C)[C@H]3CC[C@@]21C
inactive: [1] | [3] | [4] | [5] | [6]
active: [2] 686 nM
